The values that follow come from PubChem BioAssay AID504332 (National Center for Advancing Translational Sciences (NCATS), 2011).

Hit rate of the full screen: of about 350,000 compounds, about 31,000 (8.9%) were called active. Not shown: some 15% with an inconclusive outcome. What follows is part of a selection rich in actives, with near analogues and random picks from the rest. Values without a mark were called inactive. Calls follow the shape of the dose curve; as a rule, active = well fitted inhibition curve with a large enough effect; inconclusive = small, poorly fitted or top-dose-only effect; inactive = no such curve, though single readings can be large or run the other way.
% is scaled to controls: 0 for no effect and ±100 for the full control effect; potency is read from the fitted curve at half-maximal effect.

The target in this test is Histone-lysine N-methyltransferase EHMT2 (Homo sapiens) (UniProt Q96KQ7). The test can be described thus: qHTS Assay for Inhibitors of Histone Lysine Methyltransferase G9a. Also: nearly all actives have a fitted effect of over 75% in size. The note with it: G9a H3K9 monomethylation, AlphaScreen, 2 h; series mostly up to 59 µM; activity, negative = inhibition: at the top concentration. In outline: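 Quantitative HTS format: methyltransferase activity on a biotin-tagged H3K9 peptide is measured by AlphaScreen, using a rabbit anti-monomethyl-H3K9 antibody with streptavidin donor and anti-IgG acceptor beads. Final levels are 20 nM enzyme, 500 nM peptide, 20 uM SAM; 2 h RT.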
Chain of Histone-lysine N-methyltransferase EHMT2 (Homo sapiens) (Q96KQ7 913-1193 limits assumed): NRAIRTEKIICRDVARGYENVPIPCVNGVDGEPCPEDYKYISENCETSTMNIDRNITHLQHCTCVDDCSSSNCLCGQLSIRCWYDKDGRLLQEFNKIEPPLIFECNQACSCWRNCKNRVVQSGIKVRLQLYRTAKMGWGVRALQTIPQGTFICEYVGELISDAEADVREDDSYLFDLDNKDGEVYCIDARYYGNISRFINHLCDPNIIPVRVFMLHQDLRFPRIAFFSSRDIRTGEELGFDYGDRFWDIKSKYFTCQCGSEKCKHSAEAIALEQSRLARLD
In the case of `COc1cc(OC)c(NC(=O)c2cc(S(=O)(=O)N3CCCC3)cn2C)cc1Cl`, the “activity, negative = inhibition” value was -6.04%. In the case of `COc1ccc(C(=O)CCc2ccccc2O)c(OC)c1`, the activity, negative = inhibition is 13.6% [at 102 µM]. The same measure, in the same setting: for `CC1CC2C3CCC4=CC(=O)C=C[C@]4(C)[C@@]3(F)[C@@H](O)C[C@]2(C)[C@@]1(O)C(=O)CO` (some centres undefined) the value was 23.6%.

For the compound `O=C(Nc1nc2c(F)cc(F)cc2s1)C1COc2ccccc2O1` (centres undefined), the activity, negative = inhibition is -9.43% [at 102 µM].

As for `Cc1ccc(-c2nn3c(=O)cc(CN4CCN(S(=O)(=O)c5ccc(Cl)cc5)CC4)nc3s2)cc1`, the “activity, negative = inhibition” value was 7.37%. As for `CC1=CC(C)(C)Nc2ccc(OC(=O)C(Cc3ccccc3)N3C(=O)C4CCCCC4C3=O)cc21` (centres undefined), the Potency is 50.1 µM (active). As for `O=C(Nc1ccc(Oc2ccccc2)cc1)C1CCN(S(=O)(=O)c2ccc(Cl)cc2)CC1`, the “activity, negative = inhibition” value is 4.44%. Consider `CCC(CC)c1nn2cc(-c3ccccc3)nc2s1`, for which the “activity, negative = inhibition” value was 30.5%.

`Cc1cc(/C=C2\SC(=Nc3ccc(N4CCOCC4)cc3)N(C)C2=O)c(C)n1-c1cccnc1`: the Potency is 70.8 µM (active). Consider `O=C(Nc1cccnc1Cl)c1cc(-c2ccccc2O)on1`, for which the “activity, negative = inhibition” value was 11.2% [at 102 µM]. `S=C(Cc1ccc(Cl)cc1)N1CCOCC1`: the Potency was 14.1 µM (active).

`O=C(Nc1ccc(Cl)cn1)Nc1cccs1`: the Potency is 56.2 µM (active). As to `CCOc1ccccc1C(=O)NCc1ccco1`, the Potency was 44.7 µM (active).

Turning to `O=C(NCC(c1ccco1)S(=O)(=O)c1cccs1)c1ccc(F)cc1` (centres undefined), the “activity, negative = inhibition” value was -7.05%. Consider `Cn1c(=O)c2cn(-c3cccc4ccccc34)cc2n(C)c1=O`, for which the “activity, negative = inhibition” value is 5.87% [at 2.33 µM]. Still for that read-out and setting: for `CCCCN(C(=O)C(CCSC)N1C(=O)c2ccccc2C1=O)c1c(N)n(CCC)c(=O)[nH]c1=O` (centres undefined) the value was 17.2% [at 12.7 µM]; for `O=C(Nc1ccccc1)N1CCC(C(=O)N2CCN(Cc3ccccc3)CC2)CC1`, 9.4% [at 12.7 µM].

With `CCCNC(=O)c1onc(CSc2ccc(F)cc2)c1C(=O)NC(C)C`, the “activity, negative = inhibition” value was 20% [at 2.33 µM]. For `Cc1ccc(-n2c(SCC(=O)N3c4ccccc4Sc4ccccc43)nnc2-c2ccncc2)cc1`, the “activity, negative = inhibition” value is -5.41%. As for `Cc1c(C(=O)NCc2ccccc2Br)oc2ccc3c(c12)C(=O)CC(C)(C)O3`, the “activity, negative = inhibition” value was -3.36%. With `Cc1ccc(C(=O)NC(=S)Nc2ccc(N3CCOCC3)cc2)cc1`, the Potency is 7.94 µM (active). For the compound `CCOC(=O)N1CCN(C(=O)c2ccc(S(=O)(=O)c3ccc(C)cc3)c(NC(C)=O)c2)CC1`, the activity, negative = inhibition is 29.4% [at 0.501 µM]. Regarding `O=C(CSc1cn(CC(=O)N2CCOCC2)c2ccccc12)Nc1ccccc1`, the “activity, negative = inhibition” value was 2.17%.

As for `COc1ccc(CCNC(=O)CCc2ccccc2O)cc1OC`, the “activity, negative = inhibition” value is 7.03% [at 0.501 µM]. For `COc1cc(OC)cc(C(=O)OCC(=O)Nc2ccc(F)cc2F)c1`, the “activity, negative = inhibition” value is -3.36% [at 102 µM]. Still for that read-out and setting: for `O=C(OCC(=O)N1CCN(C(=O)c2ccco2)CC1)c1ccc(Cl)c(Cl)c1` the value was 16.1% [at 12.7 µM]. For the compound `O=C(NCCC1CCCCN1S(=O)(=O)c1ccc(F)cc1)C(=O)NC1CC1` (centres undefined), the “activity, negative = inhibition” value was 16.1% [at 0.501 µM]. With `COC(=O)COc1ccc2c(c1C)O/C(=C\c1ccco1)C2=O`, the Potency was 8.91 µM (active). For `COc1ccccc1C(=O)NCCC(=O)NN1C(=O)NC2(CCCCC2)C1=O`, the Potency is 50.1 µM (active).

For `CCOc1ccc(C(=O)NCC(=O)N2CCN(c3ccc(C(F)(F)F)cn3)CC2)cc1`, the “activity, negative = inhibition” value is 13.9%. On the same count and under the same terms, for `CCOc1ccc(N/C=C/C(=O)c2cc(OC)c(OC)c(OC)c2)cc1` the value was -10.6% [at 0.501 µM]; for `Cc1ccc2c(c1)N(C(=O)Nc1ccc(Br)cc1F)CCO2`, -22.5%. On to `O=C(/C=C/c1ccccc1[N+](=O)[O-])OCC(=O)N1CCCC1`, for which the “activity, negative = inhibition” value was 11.7% [at 12.7 µM]. Consider `COc1ccc(CNC(=O)C2=Cc3cccc(OC)c3OC2)cc1OC`, for which the “activity, negative = inhibition” value was 13.3%. For the compound `CC(=O)c1c(N)n(C)c(=O)n(C)c1=O`, the “activity, negative = inhibition” value was 17.5%. For `COc1ccc(S(=O)(=O)N2CCOCC2)cc1NC(=O)CC1CC2CCC1C2` (centres undefined), the “activity, negative = inhibition” value was 1.4% [at 2.33 µM]. Regarding `COc1ccccc1CN1CCNC(=O)C1CC(=O)N(C)CC1CCOCC1` (centres undefined), the “activity, negative = inhibition” value was 13.6% [at 0.0925 µM]. With `O=C(CCC1N=C2c3ccccc3N=C(SCc3ccccc3F)N2C1=O)NCCc1ccccc1` (centres undefined), the “activity, negative = inhibition” value is -4.93%. Take `Cc1ccc(CS(=O)(=O)c2ncc(Cl)c(C(=O)Nc3nnc(C)s3)n2)cc1`: the Potency was 14.1 µM (active). On to `CC(=O)NS(=O)(=O)c1ccc2c(c1)Cc1cc(S(=O)(=O)NC(C)=O)ccc1-2`, for which the “activity, negative = inhibition” value is -3.76% [at 0.501 µM]. Take `C=CCn1c(SCC(=O)NC(=O)Cc2ccccc2)nc2ccccc2c1=O`: the “activity, negative = inhibition” value was 24.2% [at 12.7 µM]. `O=C1COc2ccc(S(=O)(=O)NCCc3ccc(Cl)cc3)cc2N1`: the activity, negative = inhibition is -10.7% [at 102 µM].

As to `CC(C)(C)c1ccc(C(=O)NCCn2c(N)c(C#N)c3nc4ccccc4nc32)cc1`, the “activity, negative = inhibition” value is 23.9% [at 102 µM]. Turning to `CC(=O)Nc1ccc(S(=O)(=O)N2CCN(S(=O)(=O)c3cccs3)CC2)cc1`, the “activity, negative = inhibition” value is -24.6% [at 102 µM]. Regarding `COc1ccc(NC(C)=O)cc1NC(=O)CN1CCN(c2ccc(F)cc2)CC1`, the “activity, negative = inhibition” value is 2.49%. Regarding `CCOC(=O)N1CCN(C(=O)COc2ccc3oc4c(c3c2)CCCC4)CC1`, the activity, negative = inhibition is 14.4% [at 2.33 µM].

`Cc1cc2[nH]ncc2cc1NC(=S)NC(=O)c1ccccc1`: the “activity, negative = inhibition” value was 12.2%. For the compound `Cc1ccc(C)c(Nc2nnc(-c3ccc(C)c(S(=O)(=O)N4CCCCC4)c3)c3ccccc23)c1`, the “activity, negative = inhibition” value was -34.2%. For the compound `O=S(=O)(NCCCN1CCOCC1)c1ccc(F)c(Cl)c1`, the activity, negative = inhibition was 27% [at 12.7 µM].
